Our source for the growth values is PubChem BioAssay (NCI).

Compounds without any hit were thinned out: in the full panel of roughly 83,000, 20% have a hit.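 The endpoint reported here, percent growth, reads 100 for growth as untreated, 0 for no net growth and -100 for all cells dead.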 Activity calls are given as the source filed them. Rule for the calls: active = growth percent below 10; inactive = the rest.

In this assay the test system is MOLT-4 leukemia. Kind of assay: NCI-60 one-dose screen, 48 h (100 = growth as untreated, 0 = no growth, -100 = all killed). The note with it: 10 µM unless noted.
Turning to `CC(=O)OC[C@H]1OC(Sc2sc(C(=O)c3ccc(C)cc3)c(N)c2-c2nc3ccccc3s2)[C@H](OC(C)=O)[C@@H](OC(C)=O)[C@@H]1OC(C)=O` (some centres undefined), the growth was 80% (inactive).

As for `COC1=C(C)C(=O)c2c(c(CCCl)c3n2CCC3O)C1=O` (centres undefined), the growth is 74.6% (inactive). As for `Oc1ccc(C#CCOc2ccccc2)cc1CNCCN(Cc1ccccn1)Cc1ccccn1`, the growth is 1.72% (active). Turning to `CCc1nnc(NC(=O)c2nnn(-c3ccccc3)c2-c2ccco2)s1`, the growth is 93.7% (inactive). In the case of `CNc1nc2c(s1)C(c1cccc(F)c1)CC(=O)N2` (centres undefined), the growth is 103% (inactive). As for `CC(=O)O.CN1[CH-]N(Cc2ccc(C#N)cc2)c2ccccc21.[Ag+]`, the growth is 90.1% (inactive). For the compound `O=C(Nc1ccc(F)cc1F)c1cc(F)ccc1O`, the growth is 5.84% (active).

For the compound `CCc1ccc(Oc2c(-c3ccc(OCc4ccc(Cl)cc4)cc3O)nn(C)c2C(F)(F)F)cc1`, the growth is -13.6% (active).

With `CCC(=O)Nc1ccc(-c2nc(-c3cccc(OC)c3)c(-c3ccnc(Br)c3)[nH]2)cc1`, the growth was 44.6% (inactive). Under `CC/C=C\C[C@@H](O)C/C=C1/C(=O)C=C[C@H]1C/C=C\CCCC(=O)OC` stands -4.62% (active); under `CC(=O)CC(c1ccccc1)c1c(C)[nH]c2ccccc12` (centres undefined), 95% (inactive); under `Cc1nc2cnc(N)c(C#Cc3cncc(C(=O)Nc4ccc(CN5CCN(C)CC5)c(C(F)(F)F)c4)c3)c2nc1C`, 8.72% (active). In the case of `COc1ccc(-c2nc(NCCO)[nH]c(=O)c2C#N)cc1`, the growth was 98.8% (inactive). Consider `COc1ccn2c(C(C)=O)cc(C(=O)c3ccc4c(c3)Sc3ccccc3N4)c2c1`, for which the growth was 13.1% (inactive).
